Compounds with a hit are over-represented: about 0.84% of the library has one in this group of screens.
SRC1 TRFRET art: flags TR-FRET format artefacts in PPARgamma SRC-1 recruitment agonist screen; TR-FRET detection artefact counter-screen, emission ratio; active compounds read high; TR-FRET ratio at 8 µM; 0.34% of 99,000 active; in the data active = TR-FRET ratio above about 2300
SRC3 TRFRET art: TR-FRET artefact, counter-screen to PPARgamma/SRC-3 agonist assay. PPARgamma/SRC-3 format; active compounds read high. TR-FRET ratio at 8 µM. 0.39% of 99,000 active; in the data active = TR-FRET ratio above about 2000
PPARg SRC-1 ag: PPARgamma-driven SRC-1 recruitment agonism | P37231 | PPARgamma-SRC-1 coactivator recruitment biochemical assay | activation, % at 8 µM | 0.41% of 200,000 active | AID 631; in the data active = activation above about 19%;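 also: 0% = DMSO and 100% = reference agonist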
PPARg SRC-3 ag: promotes SRC-3 coactivator recruitment by human PPARgamma | activation, % at 8 µM | biochemical PPARgamma/SRC-3 coactivator recruitment assay | P37231 | AID 731 | 0.26% of 200,000 active; in the data active = activation above about 23%;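 also: 0% = DMSO and 100% = reference agonist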
SRC2 TRFRET art: counter-screen for PPARgamma SRC-2 recruitment agonists: TR-FRET artefact; AID 1049; active compounds read high; TR-FRET ratio at 8 µM; 0.4% of 200,000 active; in the data active = TR-FRET ratio above about 2000
PPARg SRC2 recr: agonists of SRC-2 recruitment by human PPARgamma; P37231; PPARgamma LBD-SRC-2 recruitment, biochemical; activation, % at 8 µM; 0.34% of 200,000 active;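 also: 0% = vehicle and 100% = reference agonist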
PPARg SRC2 ag: human PPARgamma SRC-2 recruitment agonism, confirmation. biochemical SRC-2 recruitment by PPARgamma. 52% of 790 active. shares compounds with PPARg SRC-3 ag. activation, % at 8 µM;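 also: 0% = vehicle alone and 100% = reference agonist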
PPARg SRC1 conf: human PPARgamma SRC-1 recruitment agonism, confirmation; shares compounds with PPARg SRC-3 ag; PPARgamma–SRC-1 coactivator recruitment biochemical assay; activation, % at 8 µM; 43% of 790 active; AID 1300; in the data active = activation above about 20%;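 also: 0% = vehicle wells and 100% = reference agonist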
PPARg SRC3 ag: human PPARgamma SRC-3 recruitment agonism, confirmation. shares compounds with PPARg SRC-3 ag. biochemical PPARgamma-SRC-3 coactivator recruitment, agonist mode. activation, % at 8 µM. 29% of 790 active. AID 1301; in the data active = activation above about 24%;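 also: 0% = vehicle wells and 100% = reference agonist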
Starred values were filed as active, the others as inactive; · = no result given. Rule as the data show it, unless noted: active = activation above about 22%; inactive = the rest.

SMILES	SRC1 TRFRET art	SRC3 TRFRET art	PPARg SRC-1 ag	PPARg SRC-3 ag	SRC2 TRFRET art	PPARg SRC2 recr	PPARg SRC2 ag	PPARg SRC1 conf	PPARg SRC3 ag
O=[N+]([O-])c1ccc2[nH]c(O)c(N=NC(=S)NCC3CCCO3)c2c1 (stereo unspecified)	1664	1631	3.2	-6.2	1299	-4.0	·	·	·
Cc1ccc(N=Cc2sc(O)c3ccccc23)cc1	·	·	25.1*	19.2	1560	28.8*	-3.8	-2.5	-0.5
COc1ccc(-c2oc3ncn4nc(Cc5ccccc5)nc4c3c2-c2ccc(OC)cc2)cc1	·	·	83.5*	3.9	4122*	69.1*	6.2	3.8	3.7
COc1cccc(C2/C(=C(\O)c3ccc(OC)c(OC)c3)C(=O)C(=O)N2c2cc(C)on2)c1 (stereo unspecified)	·	·	16.7	27.9*	1910	29.2*	24.2*	17.5	14.8
C(=Nc1cccc2c(N=Cc3ccco3)cccc12)c1ccco1	2290	1941	25.5*	19.7	1870	22.5*	8.7	5.8	6.4
Cc1c(NC2(C#N)CCCC2)c(=O)n(-c2ccccc2)n1C	1873	1636	4.0	2.0	1509	5.3	·	·	·
O=C(C1=C(O)C(=O)N(CCCN2CCOCC2)C1c1ccncc1)c1cc2ccccc2o1 (stereo unspecified)	2425*	2068*	22.7*	6.9	1889	21.0	24.8*	16.3	16.0
COc1ccc(/C(O)=C2\C(=O)C(=O)N(c3cc(C)on3)C2c2ccccc2OC)cc1 (stereo unspecified)	·	·	19.2*	24.7	2135*	31.9*	30.7*	25.1*	19.3
O=C(O)CSc1ncnc2c1oc1ccccc12	·	·	19.3*	23.8	1845	26.2*	18.4	13.0	11.2
CS(=O)(=O)c1nc(-c2ccc(Br)cc2)cc(-c2ccccc2)c1C#N	·	·	53.4*	110.5*	2843*	6.9	66.2*	49.3*	39.5*
C/C(N)=C(/C#N)C(=O)CSc1nnc(Nc2cccc(C)c2C)s1	·	·	4.0	6.3	1532	3.3	·	·	·
Cc1ccc(-c2csc3nc[nH]c(=S)c23)cc1C	1687	1542	-4.9	2.2	1562	-4.6	·	·	·
CCCc1cc(=O)oc2cc(C)cc(O)c12	·	·	18.7	27.1*	2043*	27.6*	20.9	13.5	14.2
COC(=O)c1c(C)[nH]c(C(=O)C(C)Sc2nnc(-c3cc(OC)c(OC)c(OC)c3)o2)c1C (stereo unspecified)	·	·	27.0*	12.6	1724	3.6	24.4*	25.4*	17.3
CCc1ccc(-n2c(SCC(=O)Nc3cccc(S(=O)(=O)NC4=NCCCCC4)c3)nc3ccccc3c2=O)cc1	1667	1653	-9.5	1.8	1490	-1.1	·	·	·
O=C(NNS(=O)(=O)c1ccc(C(=O)NC2CCCC2)cc1)c1ccncc1	1663	1727	4.6	-1.6	1484	9.2	·	·	·
COc1ccc2c(c1)nc(SCC(=O)c1ccc(Br)s1)n2C	·	·	16.2	21.9	1815	28.4*	39.3*	26.6*	27.8*
Cc1c(CN2CCC(CO)(CCOc3ccccc3)CC2)[nH]c2c(Cl)cccc12	1825	1669	0.6	3.9	1784	0.5	·	·	·
COC(=O)Cc1c(C)c2c(O)cc(C)cc2oc1=O	·	·	20.0*	35.3*	2058*	29.7*	27.2*	20.6*	17.6
Cn1cccc1/C=C1\CCc2ccccc2C1=O	2018	1477	15.4	5.5	1632	7.3	·	·	·
O=C(CSc1nnc(-c2cccs2)n1-c1ccccc1)Nc1ccccc1	·	·	45.5*	31.4*	1837	63.6*	19.8	16.7	9.1
O=c1cc(N2CCOCC2)cnn1-c1ccccc1	1703	1572	1.1	5.2	1453	-1.7	·	·	·
O=C(NC(=S)N(CC1CCC1)CC1CCCO1)c1cccc([N+](=O)[O-])c1 (stereo unspecified)	1739	1510	0.5	-0.3	1658	-0.4	·	·	·
COc1ccc(CCC(C)Nc2ccc(F)cc2)cc1 (stereo unspecified)	·	·	-6.8	4.7	1572	5.4	·	·	·
COc1ccc(Br)cc1CNc1ccc(O)cc1	·	·	10.1	18.4	1752	23.4*	7.0	4.8	6.0
SMILES	SRC1 TRFRET art	SRC3 TRFRET art	PPARg SRC-1 ag	PPARg SRC-3 ag	SRC2 TRFRET art	PPARg SRC2 recr	PPARg SRC2 ag	PPARg SRC1 conf	PPARg SRC3 ag
Cc1cc(=O)[nH]c2c1c(C)nn2C1CCCCC1	·	·	0.8	8.6	1495	6.1	·	·	·
Cc1nnc(N2C(=O)C(O)=C(C(=O)c3ccco3)C2c2ccc(C(C)(C)C)cc2)s1 (stereo unspecified)	·	·	30.6*	42.3*	2126*	28.2*	38.7*	31.0*	25.3*
CCc1ccc2nc(SCC(=O)Nc3nnc(C)s3)c(C)cc2c1	1864	1380	-3.7	-3.3	1526	-0.3	·	·	·
O=C(CSc1c2c(nc3cc(Cl)ccc13)CCCC2)NCc1ccco1	·	·	15.8	23.1	2007*	25.6*	28.6*	21.3*	17.0
COc1ccc(NC(=O)CSc2c3c(nc4ccccc24)CCCC3)c(OC)c1	2200	1880	25.6*	16.7	1985*	27.4*	25.8*	13.5	16.7
COc1ccc(NS(=O)(=O)c2ccc(N3CCOCC3)c(NC(=O)c3ccc(OC)cc3)c2)cc1	1747	1564	7.1	0.5	1682	-1.4	·	·	·
CCC(OC(=O)c1cc2sccc2n1C)C(=O)NCc1ccco1 (stereo unspecified)	·	·	31.4*	14.2	1504	9.9	16.1	24.9*	26.4*
COc1ccc(-c2nnc(SCC(=O)c3[nH]c(C)c(C(C)=O)c3C)o2)cc1	·	·	19.0*	0.4	1621	8.7	3.9	0.9	3.5
O=c1c2oc3ccccc3c2ncn1Cc1ccccc1F	·	·	-0.9	1.4	1439	6.4	·	·	·
Cc1cc(NS(=O)(=O)c2ccc(NC(=O)c3ccco3)cc2)no1	·	·	21.3*	14.5	1513	5.5	-0.6	-3.5	-0.3
CCOC(=O)c1sc(=S)n(-c2ccccc2)c1SC	·	·	-2.8	3.3	1626	-1.1	·	·	·
O=C(NCC1CCCO1)C(=O)NCC(c1ccco1)N1CCN(c2ccccc2F)CC1 (stereo unspecified)	1608	1650	4.3	0.3	1655	-7.6	·	·	·
Cc1ccc(NC(=O)OCCN2CCN(Cc3ccccc3)CCC2=O)cc1	1771	1338	-3.7	-2.1	1318	-4.2	·	·	·
c1csc(CNc2ccc3c(c2)OCCO3)c1	1796	1463	-2.8	3.5	1372	12.5	·	·	·
